High-throughput results: PubChem BioAssay, Broad Institute
RAD52 inh: RAD52 DNA annealing inhibitors, primary screen, biochemical, FRET, single point, set 2; inhibition, % at 18.7 µM; DNA repair protein RAD52 homolog (Homo sapiens), P43351; recombinant RAD52 DNA annealing, FRET fluorescence; 360,000 tested, 0.46% active;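 active means every replicate showing at least 50% inhibition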
MLL AF4-AF9 inh: inhibitors of AF4 peptide binding to AF9, primary screen, biochemical, AlphaScreen, biotin-AF4 peptide, FLAG-AF9, single point | inhibition, % at 10 µM | 350,000 tested, 0.47% active | Protein AF-9 (Homo sapiens), P42568 | AID 651704, 2012;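 active means every replicate reaching a set inhibition limit, whatever the replicate mean, cut at about 25% in these data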;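 further: 0% = plate neutral control median and 100% = total signal loss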
Target sequence (P42568 whole entry, looked up): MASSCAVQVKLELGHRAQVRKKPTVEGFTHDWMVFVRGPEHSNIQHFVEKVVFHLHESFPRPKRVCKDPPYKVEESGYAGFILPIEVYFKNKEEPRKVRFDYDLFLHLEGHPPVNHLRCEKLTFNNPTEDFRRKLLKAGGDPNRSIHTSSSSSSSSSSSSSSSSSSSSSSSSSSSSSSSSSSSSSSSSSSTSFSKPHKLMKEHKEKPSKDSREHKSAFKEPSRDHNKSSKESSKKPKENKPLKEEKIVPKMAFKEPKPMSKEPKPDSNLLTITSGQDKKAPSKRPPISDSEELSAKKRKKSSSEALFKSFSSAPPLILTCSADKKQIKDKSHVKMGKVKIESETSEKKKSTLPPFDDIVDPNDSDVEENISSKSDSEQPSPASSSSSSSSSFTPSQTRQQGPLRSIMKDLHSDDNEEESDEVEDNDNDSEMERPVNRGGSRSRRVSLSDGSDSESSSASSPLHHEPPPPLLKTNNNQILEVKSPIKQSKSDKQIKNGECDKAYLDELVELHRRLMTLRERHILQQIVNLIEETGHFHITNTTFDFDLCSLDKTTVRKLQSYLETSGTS
NSD2 HMT inh: NSD2 histone methyltransferase inhibitors, primary screen, biochemical, AlphaScreen, single concentration, set 2. Histone-lysine N-methyltransferase NSD2 (Homo sapiens), O96028. NSD2 peptide methylation, 120 min. inhibition, % at 12.5 µM. 310,000 tested, 0.54% active. AID 743445, 2014; in the data active means inhibition above about 50%
Ecoli rRNA inh: reduced GFP signal of wild-type E. coli, primary screen, bacterial rRNA inhibitor project, GFP/RFP fluorescence, OD600, single point. GFP signal change (wild-type ribosome), % (concentration not given with the values). 350,000 tested, 1.6% active. E. coli WT GFP vs humanized-ribosome RFP mutants, 24 h; stronger effect = lower value; DMSO median 0, no signal -100. AID 720706, 2013;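 active means significant combined selectivity score with lowered wild-type GFP, culture density cut under 30%, mutant RFP and density less affected; inactive means any of these conditions unmet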
CASP6 VEID inh: human caspase-6 inhibitors, primary screen, biochemical, VEID-R110 fluorescence, single point, set 2. P55212. purified caspase-6, Z-VEID-R110 cleavage fluorescence. inhibition, % at 12.5 µM. 350,000 tested, 0.53% active;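 active means mean inhibition across replicates at least about 35%, with every replicate also reaching that limit, limit read from the data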;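 further: 0% = median of neutral control wells and 100% = no fluorescence left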
* marks the source's active call; other numbers are inactive results; nt = not tested or not shown. Only some compounds are listed: those with a hit (about 2.5% of all), similar ones and a draw of the others.

SMILES	RAD52 inh	MLL AF4-AF9 inh	NSD2 HMT inh	Ecoli rRNA inh	CASP6 VEID inh
COC(=O)c1ccc(C(=O)OC)c(NC(=O)CN(c2ccc3c(c2)OCO3)S(C)(=O)=O)c1	1	5	1	14	42*
C[C@@H]1CN([C@@H](C)CO)C(=O)c2cc(N(C)C)ccc2O[C@H]1CN(C)Cc1ccc(Oc2ccccc2)cc1	-1	45*	nt	-3	-1
COCCn1c(SCC(=O)Nc2ccccc2F)nc2c([nH]c3ccccc32)c1=O	-19	-1	1	8	-3
CC(/C=C/c1ccco1)=N\NC(=O)c1cccnc1	nt	nt	1	nt	nt
COc1cccc(CNc2ccc3c(c2)ncn3C(C)C)c1OC	-6	48*	nt	-21*	0
CCOC(=O)c1c(CSC(=N)N)n(C)c2cc(Br)c(OC(C)=O)cc12	27	11	4	-27*	8
COc1ccc(O)c(/C=N/NC(=O)c2c(C)nnn2-c2nonc2N)c1	-18	-1	nt	2	4
COc1ccc2nc(SCC(=O)NCCc3ccccc3)[nH]c2c1	-6	-2	0	-24*	-1
CCc1nc2oc3ccccc3c(=O)c2c(=O)n1-c1ccccc1	nt	nt	0	nt	nt
CCCNC(=O)N[C@@H]1CC[C@@H](CCn2cc(-c3cccc(F)c3)nn2)O[C@@H]1CO	-6	-2	nt	1	10
CCC1COC(c2cccn2Cc2ccc(Cl)cc2)=N1 (centres undefined)	-8	2	2	-22*	2
O=S(=O)(c1ccc(F)cc1)N1CCCCN2[C@H](CO)[C@@H](c3ccc(-c4ccccc4F)cc3)[C@H]2C1	56*	2	nt	nt	-1
COCCNC(=S)N(CCc1c(C)[nH]c2ccc(F)cc12)Cc1cccs1	-16	6	4	-47	2
O=C(/C=C/c1ccc(Br)o1)OCc1nc2ccsc2c(=O)[nH]1	-38	nt	nt	3	38*
COc1cccc(-c2ccc3c(c2)O[C@H](CN(C)C)[C@H](C)CN([C@H](C)CO)S3(=O)=O)c1	17	1	nt	5	-1
c1csc(-c2nn3c(Cn4cnc5ccccc54)nnc3s2)c1	nt	nt	0	nt	nt
N#Cc1cc(Cl)c(N2CCOCC2)cc1C#N	nt	nt	0	nt	nt
CC(=O)N1[C@H](CN(CC2CCC2)C(=O)CC2CC2)[C@@H](c2ccccc2)[C@@H]1CO	0	-1	nt	-3	-1
O=C(CSC1=NNC(c2ccccn2)S1)Nc1ccccc1 (centres undefined)	-9	-1	-3	-19*	0
O/N=C\c1ccccc1Oc1ccc(F)cc1	-10	-1	-7	-25*	0
Cc1ccc(NC(=O)Nc2nnc(-c3ccccc3)o2)cc1	-1	-1	0	17	38*
C[C@H]1CN([C@@H](C)CO)C(=O)c2cc(NC(=O)CCN3CCOCC3)ccc2O[C@@H]1CN(C)Cc1ccc(C(F)(F)F)cc1	-18	-1	nt	-1	0
CCC(C)NC(=O)c1nn(Cc2ccccc2)c(=O)c2ccccc12 (centres undefined)	-2	-1	-4	2	-2
O=[N+]([O-])c1cccc(N=Nc2ccc(O)cc2O)c1	-7	6	11	-21*	5
Cc1ccc(NC(=O)c2ccc(=O)[nH]n2)cc1S(=O)(=O)Nc1ccccc1Cl	-9	1	-2	nt	1
O=C(O)c1cc(-c2ccc(/C=C3/SC(=S)N(Cc4ccccc4)C3=O)o2)ccc1Cl	-343	8	46	7	51*
CCOC(=O)Cc1csc(NC(=O)CCSc2ccccc2)n1	4	-2	0	-21*	3
